# Source: PubChem (National Center for Advancing Translational Sciences (NCATS))
# RE007 growth inh: less growth of the S. pombe RE007 Vpr strain; AID 651644; 0.21% of 360,000 active; S. pombe RE007 Vpr strain, BacTiter-Glo ATP luminescence, 24 h; Potency, µM (highest dose often 92.2 µM), without a hit: at the highest dose activity change, negative = less growth, actives largely listed as inhibitors; active = well fitted falling curve with a large enough effect; inconclusive = small, poorly fitted or top-dose-only effect; inactive = no such curve, though single readings can be large or run the other way; note: nearly all actives have a fitted effect of over 50% in size
#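 Fission yeast RE007 carrying one integrated HIV-1 vpr copy, seeded at OD 0.01 in PMG+AL medium with 23 nL pinned compound. Grown 24 h at 30 degrees; viability read by BacTiter-Glo luminescence after 5 min.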
# FMDV inh: blocks foot and mouth disease virus | FMDV antiviral cell-based qHTS | Potency, µM (highest dose often 57.9 µM), for the others: at the highest dose activity change, negative = inhibition, most hits filed as inhibitors | 1.2% of 410,000 active | AID 1159524; calls by dose curve; tested in HEK293T cells; note: read-out not given here; nearly all actives have a fitted effect of over 45% in size
# LASV entry inh: Lassa virus entry inhibition; Lassa virus pseudotype entry inhibition, cell reporter; Potency, µM (top dose mostly 37.9 µM), for inactives: top-dose activity change, negative = inhibition, usual class: inhibitors; 1.2% of 300,000 active; calls by dose curve; tested in HEK293 cells; note: nearly all actives have a fitted effect of over 50% in size
# MARV entry inh: inhibitors of Marburg virus binding or cell entry. Marburg virus pseudotyped entry inhibition, cell reporter. Potency, µM (top dose mostly 37.8 µM), for the others: at the top dose activity change, negative = inhibition, most hits filed as inhibitors. 1.8% of 300,000 active. AID 540276; calls by dose curve; tested in HEK293 cells
# HCV inh: HCV inhibition; Huh7.5.1 HCVcc-Cre infection, luciferase reporter, 44 h; 3.4% of 340,000 active; Potency, µM (highest dose often 41.8 µM), inactives show at the top dose activity change, negative = inhibition, most hits filed as inhibitors; AID 651820
#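 Infectious HCVcc-Cre (~0.5 moi) was added to cells just after compound, with cells seeded 4 h earlier at 1,000 per well. Luciferase activity after 44 h culture reported infection; substrate was incubated 15 min at room temperature before reading.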
# Sm TGR block: S. mansoni TGR enzyme inhibition. Q962Y6. purified TGR, DTNB reduction, TNB absorbance 405 nm. Potency, µM (top dose mostly 114 µM), inactives show at the highest dose activity change, negative = inhibition, actives largely listed as inhibitors. 3% of 360,000 active; note: nearly all actives have a fitted effect of over 60% in size
#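 First, TGR (20 nM dispensed) and NADPH were mixed with compound. Second, a 15 min room-temperature incubation followed. Third, further NADPH and then DTNB were added to start the reaction. Finally, TNB absorbance was monitored kinetically.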
# An asterisk follows results filed as active; ? = inconclusive; · = no result shown; ! = not confirmed by another sample; [ ] = remark or other dose. Shown are actives, neighbours in structure and some others; about 7.2% of the full set was active somewhere. Unless noted, calls come from the whole dose curve; as a rule, active = well fitted curve in the direction sought with a large enough effect; inconclusive = small, poorly fitted or top-dose-only effect, or another doubt; inactive = no such curve, though single readings can be large; an effect the other way counts as inactive or inconclusive. % is set by controls: 0 for no effect and ±100 for the full control effect; potency is the fitted concentration of half-maximal effect.
SMILES,RE007 growth inh,FMDV inh,LASV entry inh,MARV entry inh,HCV inh,Sm TGR block
COc1ccccc1Cn1c(C)nc2ccccc21,-2%,?,3%,-5%[46.1 µM],8%,17%
CCN1C(=O)S/C(=C/c2ccc(Sc3nc4ccccc4[nH]3)o2)C1=O,·,16µM*,?,?,?,-3%
Cc1cnc(-n2ncc(C(=O)NC(C)(C)CO)c2-c2cccs2)nc1-c1ccc(F)cc1,·,21%,·,·,·,·
COc1ccc(-c2csc(C(NC(C)=O)c3ccccc3)n2)cc1 (stereo unspecified),5%[18.4 µM],?,·,·,·,·
CCN(CC)c1cc(C)c2cc(NC(=O)c3ccc(OC)c(OC)c3)ccc2n1,·,0%,?,?,·,8%
Cc1cc2nc(CN(C)C(=O)C3CCC(=O)N(C4CCCC4)C3)[nH]c2cc1C (stereo unspecified),-11%,0%,·,·,·,·
Cc1ccc(-n2ncc(C(=O)NCCc3ccccc3)c2C2CCN(C(=O)OC(C)(C)C)CC2)c(C)c1,·,-1%,?,·,·,3%
O=C(NC(=S)Nc1ccccc1Br)C1CCCC1,?,37%,·,·,-28%,13µM*
CCN(CC)C(=O)COC(=O)c1cc(-c2ccco2)nc2ccccc12,0%,4%,-4%,?,-16%,1.8µM*
C=CCN1C(=O)CC[C@@]23C1=NC(C(=O)OC)=C(C(=O)OC)[C@@H]2N(CC#CC)c1ccccc13,·,·,·,-20%[14.2 µM],·,·
CCn1c2ccccc2c2cc(NC(=O)COC(=O)c3ccccc3O)ccc21,-12%,-1%,?,-26%[46.1 µM],11µM*,·
O=C(Nc1ccc(Cl)c(S(=O)(=O)N2CCCCC2)c1)c1ccncc1,?,-34%,-27%,?,8.9µM*,-8%
COc1ccccc1-c1ccc(/C=C2\C=CC(=O)O2)o1,-12%,-14%,?,12%[14.2 µM],-27%,14µM*
CC(=O)Cc1nsc(NC(=O)c2ccc(COc3ccccc3Cl)o2)n1,-7%,-4%,22%[46.1 µM],8%[46.1 µM],10%,-23%
COC(=O)c1cncc(C=Cc2c(C)cc(O)cc2C)c1,·,·,3.1µM*,·,·,·
COc1cc(OC)c(NC2=C(c3ccc(C(F)(F)F)cc3)C(=O)c3ccccc32)cc1Cl,·,?,-12%[46.1 µM],5%[46.1 µM],·,-4%
O=C1CCCC=C1C(O)CCOCc1ccccc1 (stereo unspecified),·,·,·,7%[14.2 µM],·,·
c1ccc(C(O[C@H]2CCCN(CCc3ccc4c(c3)OCO4)C2)c2ccccc2)cc1,·,-24%,·,·,·,·
CCc1ccc(NC(=O)c2ccc3c(c2)CCN3S(C)(=O)=O)cc1,9%,-7%,·,·,·,·
Cn1cccc1Cc1nnc(SCC(=O)NCc2ccco2)n1CCc1ccccc1,-7%,15%,6%,-11%,14%,50µM*
Brc1ccc(C[n+]2ccccc2)cc1,-18%,1%,·,·,7.9µM*,2%
Cc1cccc(N2CCN(C(=O)COc3cc(=O)n(C)c4ccccc34)CC2)c1C,-3%,-24%,?,-8%,?,-15%
COc1ccc(-c2cc(C)no2)cc1S(=O)(=O)N1CCN(c2ccccn2)CC1,16%,?,?,?,13µM*,-8%
CC(=O)Nc1cccc(NC(=O)c2cc3c(=O)n4cccc(C)c4nc3n2C)c1,·,9%,18%[46.1 µM],·,·,-11%
O=[N+]([O-])c1ccc(O)c(/C=N\N=C2c3ccccc3-c3ccccc32)c1,-9%,?,?,14µM*,?,4%
SMILES,RE007 growth inh,FMDV inh,LASV entry inh,MARV entry inh,HCV inh,Sm TGR block
O=C(Cn1cnc2ccc(Cl)cc2c1=O)NC1CCS(=O)(=O)C1 (stereo unspecified),?,-16%,1%,15%[46.1 µM],19%,-3%
O=c1n(-c2ccccc2)c(=O)n2n1CC[C@@H]1C(=NOC[C@@H](O)COCc3ccco3)[C@H]3O[C@H]3[C@@H](O)[C@H]12,·,·,·,-23%[14.2 µM],·,·
COCc1ccc(C(=O)N2CCCC(C(=O)c3ccc(Cl)cc3C)C2)o1 (stereo unspecified),-4%,-24%,·,·,?,32µM*
CCN1/C(=C/C(C)=C/c2sc3ccccc3[n+]2CC)Sc2ccccc21,7.1µM*,10µM*,1.1µM*,1.6µM*,1µM*,-24%
CCNC(=O)C1CCN(S(=O)(=O)c2ccc3c(c2)CCCN3C(C)=O)CC1,·,-12%,16%[46.1 µM],·,·,6%
Cc1nc2ccc(C(=O)N3CCOc4ccc(CN5CCOCC5)cc4C3)cc2nc1C,·,1%,·,·,·,·
O=C(CN1CCN(S(=O)(=O)c2ccc(F)cc2)CC1)c1ccc(O)c(O)c1,-5%,-19%,-9%,-2%[46.1 µM],2%,22µM*
CCOC(=O)c1cccc(NC(=O)COc2nsnc2N2CCOCC2)c1,7%,25µM*,·,?,?,-4%
COc1ccc(CCNC(=S)NC(=O)c2ccccc2)cc1C,-14%,-9%,?,?,?,3.5µM*
CC(C)c1cccc(-c2csc(C(C)(O)c3ccccc3)n2)c1 (stereo unspecified),?,-5%,·,·,·,·
Cc1ccc(C(=O)N/N=C/c2ccc(-c3ccccc3[N+](=O)[O-])o2)cn1,0%,-25%,18%,5%,-8%,?
C=CCn1c(O)c(C(CC)=NCCc2ccccc2)c(=O)[nH]c1=O,19%[3.69 µM],-21%,-12%,6%,10%,89µM*
Cn1cc(C(=O)CCl)c2ccccc21,3%,22µM*,?,16µM*,7.9µM*,3.5µM*
Cc1noc(C)c1CSCC(=O)N1CCN(c2ccc([N+](=O)[O-])cc2)CC1,-5%,?,?,?,11µM*,-19%
COCCCn1c(SCC(=O)n2c(C)c(C)c3ccccc32)nnc1-c1ccoc1C,-7%,-30%,7%,-18%[46.1 µM],-22%,45µM*
CCOC(=O)c1sc(NC(=O)CSc2ncccn2)nc1C,46%,33%,?,?,16µM*,1%
COC(=O)c1cc2sccc2n1CC(=O)Nc1cc(Cl)ccc1OC,·,?,·,-13%[46.1 µM],·,0%
CC1Cc2nc(SCC(=O)NCc3ccccc3)n(Cc3ccccc3)c(=O)c2S1 (stereo unspecified),-10%,12%,·,·,?,-11%
CCS(=O)(=O)Nc1cccc(C2=NN(S(=O)(=O)c3ccccc3)C(c3ccco3)C2)c1 (stereo unspecified),-6%,8%,?,-4%,-6%,28µM*
CCC(=O)Nc1cccc(NC(=S)NC(=O)c2ccccc2Cl)c1,7%,22%,12%,?,2%,?
CCN(CC)CCCNc1nc(-c2ccccc2)nc2ccccc12,-14%,·,?,16µM*,10µM*,2%
C=CCN=C1NC(c2cccc(C(F)(F)F)c2)C(C(=O)OC)=C(C)N1CC (stereo unspecified),·,·,·,12%[14.2 µM],·,·
